In general, IC50 refers to the concentration needed to halve the response being measured.

The other results are listed elsewhere or left out. Calls of active or inactive are those of the source. How the calls were made is not given here.

This assay is described as follows: compounds displacing fluorescent intercalator from DNA, dose response, counter-screen for HCV NS3 helicase inhibitor project, biochemical, fluorescence (AID 2172). The note with it: fluorescent intercalator displacement from DNA. (Counterscreens check selectivity or assay interference.)
As for `Cc1ccc(/C=C/C(=O)Nc2ccc([N+](=O)[O-])c(NC(=O)/C=C/c3ccc(C)o3)c2)o1`, the IC50 was > 79.4 µM (inactive).

On to `Cc1cc(O)c(C(=O)/C=C/c2c(F)c(F)c(F)c(F)c2F)c(=O)o1`, for which the IC50 is > 79.4 µM (inactive).

For `Cc1cc(N2C(=O)C(O)=C(C(=O)c3ccc(C)o3)C2c2ccc(OCc3ccccc3)cc2)no1` (centres undefined), the IC50 was > 79.4 µM (inactive).

Consider `CC(Oc1ccccc1)C(=O)Nc1oc(-c2ccco2)c(-c2ccco2)c1C#N` (centres undefined), for which the IC50 was > 79.4 µM (inactive).
